One sequence from paper PMC7862700, “An all-to-all approach to the identification of sequence-specific readers for epigenetic DNA modifications on cytosine” can be followed below.

Test in all cases: DAPPL (digital affinity profiling via proximity ligation, sequencing); 10 mM Tris-HCl pH 7.5, 50 mM NaCl, 1 mM DTT, 4% glycerol, room temperature, 30 min; GST-TFs on glutathione beads, 16-mer random dsDNA library, 0.1% formaldehyde crosslink after washing; high values mean tight binding
Settings in all cases: protein: recombinant; tags: N-terminal GST; dsDNA, one strand shown

Assay [1] addresses T1, ERG (Homo sapiens, UniProt P11308 1-479).
T1 sequence: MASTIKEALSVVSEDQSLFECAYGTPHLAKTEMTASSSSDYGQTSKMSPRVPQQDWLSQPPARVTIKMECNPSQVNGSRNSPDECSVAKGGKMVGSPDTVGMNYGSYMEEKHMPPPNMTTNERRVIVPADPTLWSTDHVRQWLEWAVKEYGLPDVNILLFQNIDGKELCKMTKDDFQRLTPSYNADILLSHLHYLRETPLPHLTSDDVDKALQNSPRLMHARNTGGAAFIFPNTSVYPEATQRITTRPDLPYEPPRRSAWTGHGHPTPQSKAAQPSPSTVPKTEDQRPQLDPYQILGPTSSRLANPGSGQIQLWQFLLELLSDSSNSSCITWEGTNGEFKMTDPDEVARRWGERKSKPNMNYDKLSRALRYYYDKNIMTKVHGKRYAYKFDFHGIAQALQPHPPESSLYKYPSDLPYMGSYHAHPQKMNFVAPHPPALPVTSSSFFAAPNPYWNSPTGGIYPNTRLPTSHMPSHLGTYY
Summed up:
(§1)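 GST fusions of human transcription factors were expressed in yeast and captured with glutathione beads. Once given DNA barcodes and pooled alongside a tag-only sample, they were incubated for 30 min at room temperature with 200 nmole of a random double-stranded 16-mer DNA library in Tris/NaCl/DTT/glycerol buffer, then washed, crosslinked (0.1% formaldehyde), proximity-ligated, PCR-amplified and sequenced on an Illumina NextSeq500. The binding signal of each hexamer is its read frequency for a factor divided by its frequency for the tag-only sample.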

The target of assay [2] is ELF1 (Homo sapiens, UniProt P32519 1-619). An outline of the steps:
as §1

Assay [3] concerns the target T2, EHF (Homo sapiens, UniProt Q9NZC4 1-300).
T2 sequence: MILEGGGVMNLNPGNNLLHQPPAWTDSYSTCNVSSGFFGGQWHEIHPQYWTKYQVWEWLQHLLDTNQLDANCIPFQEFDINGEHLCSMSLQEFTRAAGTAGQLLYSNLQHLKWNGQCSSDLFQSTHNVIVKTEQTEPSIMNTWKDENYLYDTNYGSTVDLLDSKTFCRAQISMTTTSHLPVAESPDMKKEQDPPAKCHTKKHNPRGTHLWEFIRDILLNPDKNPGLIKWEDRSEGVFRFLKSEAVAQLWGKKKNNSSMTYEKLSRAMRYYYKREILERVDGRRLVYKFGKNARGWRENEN
An outline of the steps:
as §1

Assay [4] deals with SPI1 (Homo sapiens, UniProt P17947 1-270). Summed up: as §1
Assay [5] deals with SPIB (Homo sapiens, UniProt Q01892 1-262). An outline of the steps: as §1
Chain of SPIB (Q01892 whole entry): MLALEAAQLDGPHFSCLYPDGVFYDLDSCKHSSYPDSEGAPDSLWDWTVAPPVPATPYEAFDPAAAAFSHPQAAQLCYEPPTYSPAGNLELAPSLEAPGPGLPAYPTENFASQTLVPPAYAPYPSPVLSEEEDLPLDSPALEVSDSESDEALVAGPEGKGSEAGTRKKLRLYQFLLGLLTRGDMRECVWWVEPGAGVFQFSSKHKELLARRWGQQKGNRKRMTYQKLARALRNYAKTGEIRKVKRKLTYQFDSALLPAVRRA
Assay [6] addresses T3, FEV (Homo sapiens, UniProt Q99581 1-238).
T3 sequence: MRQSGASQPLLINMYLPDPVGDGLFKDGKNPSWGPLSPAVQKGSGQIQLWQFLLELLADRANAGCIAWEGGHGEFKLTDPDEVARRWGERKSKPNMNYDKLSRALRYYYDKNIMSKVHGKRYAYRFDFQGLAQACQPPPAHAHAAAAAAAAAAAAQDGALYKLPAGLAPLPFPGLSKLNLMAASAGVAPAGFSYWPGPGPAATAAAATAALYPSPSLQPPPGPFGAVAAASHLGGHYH
Summed up: as §1

Assay [7] addresses ETV5 (Homo sapiens, UniProt P41161 1-510). An outline of the steps:
as §1

Assay [8] deals with T4, ELK4 (Homo sapiens, UniProt P28324-2 1-405).
T4 sequence: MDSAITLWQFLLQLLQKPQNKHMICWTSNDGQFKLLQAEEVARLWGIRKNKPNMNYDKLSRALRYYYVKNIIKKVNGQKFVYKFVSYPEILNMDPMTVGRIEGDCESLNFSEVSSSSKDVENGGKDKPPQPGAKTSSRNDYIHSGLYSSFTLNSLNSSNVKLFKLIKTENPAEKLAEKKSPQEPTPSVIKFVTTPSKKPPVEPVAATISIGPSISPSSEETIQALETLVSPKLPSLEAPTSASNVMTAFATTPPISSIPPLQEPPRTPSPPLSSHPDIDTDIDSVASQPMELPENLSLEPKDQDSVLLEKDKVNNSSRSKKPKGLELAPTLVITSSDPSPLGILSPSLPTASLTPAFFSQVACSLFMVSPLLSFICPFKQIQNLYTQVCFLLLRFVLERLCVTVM
An outline of the steps:
as §1

Assay [9] deals with T5, ETV2 (Homo sapiens, UniProt O00321 1-342).
T5 sequence: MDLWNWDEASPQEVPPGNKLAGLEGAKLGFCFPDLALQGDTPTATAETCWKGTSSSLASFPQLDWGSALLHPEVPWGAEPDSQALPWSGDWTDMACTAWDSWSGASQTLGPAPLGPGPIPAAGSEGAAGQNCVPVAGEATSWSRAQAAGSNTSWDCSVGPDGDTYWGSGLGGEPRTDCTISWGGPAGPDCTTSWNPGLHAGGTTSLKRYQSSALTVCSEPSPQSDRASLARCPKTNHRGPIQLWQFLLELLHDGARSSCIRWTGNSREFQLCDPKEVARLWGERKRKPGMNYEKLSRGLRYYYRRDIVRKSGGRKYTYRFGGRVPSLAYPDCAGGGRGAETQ
Summed up:
as §1

Assay [10] addresses T6, ELF3 (Homo sapiens, UniProt P78545 1-371).
T6 sequence: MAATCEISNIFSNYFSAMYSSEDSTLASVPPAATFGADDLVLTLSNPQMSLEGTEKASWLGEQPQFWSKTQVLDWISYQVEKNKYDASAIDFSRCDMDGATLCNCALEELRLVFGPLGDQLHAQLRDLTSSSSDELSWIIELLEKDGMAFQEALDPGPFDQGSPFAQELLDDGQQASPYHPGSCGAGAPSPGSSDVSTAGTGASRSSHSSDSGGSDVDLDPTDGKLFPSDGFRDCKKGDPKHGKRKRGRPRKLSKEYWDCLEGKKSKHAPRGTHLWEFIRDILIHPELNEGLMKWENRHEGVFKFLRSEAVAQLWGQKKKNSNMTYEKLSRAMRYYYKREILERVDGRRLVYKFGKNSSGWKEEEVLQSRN
Summed up: as §1

Assay [11] has as its target T7, ERF (Homo sapiens, UniProt P50548 1-548).
T7 sequence: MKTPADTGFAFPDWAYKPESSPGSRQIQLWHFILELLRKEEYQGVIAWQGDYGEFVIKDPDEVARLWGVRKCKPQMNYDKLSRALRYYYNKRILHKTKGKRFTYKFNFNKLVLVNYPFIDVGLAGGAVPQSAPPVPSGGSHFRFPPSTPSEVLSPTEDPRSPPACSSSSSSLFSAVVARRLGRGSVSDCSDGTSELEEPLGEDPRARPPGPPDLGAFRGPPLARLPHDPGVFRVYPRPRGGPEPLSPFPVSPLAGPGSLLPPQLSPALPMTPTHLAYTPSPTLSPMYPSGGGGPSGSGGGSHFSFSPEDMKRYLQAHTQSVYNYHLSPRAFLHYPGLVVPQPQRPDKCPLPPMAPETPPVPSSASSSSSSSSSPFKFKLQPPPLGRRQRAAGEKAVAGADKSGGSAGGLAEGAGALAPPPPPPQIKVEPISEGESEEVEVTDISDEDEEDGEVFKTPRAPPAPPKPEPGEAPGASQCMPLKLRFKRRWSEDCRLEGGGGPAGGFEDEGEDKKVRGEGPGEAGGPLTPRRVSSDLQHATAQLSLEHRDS
Summed up:
as §1

For assay [12], the target named is T8, ETV3L (Homo sapiens, UniProt Q6ZN32 1-361).
T8 sequence: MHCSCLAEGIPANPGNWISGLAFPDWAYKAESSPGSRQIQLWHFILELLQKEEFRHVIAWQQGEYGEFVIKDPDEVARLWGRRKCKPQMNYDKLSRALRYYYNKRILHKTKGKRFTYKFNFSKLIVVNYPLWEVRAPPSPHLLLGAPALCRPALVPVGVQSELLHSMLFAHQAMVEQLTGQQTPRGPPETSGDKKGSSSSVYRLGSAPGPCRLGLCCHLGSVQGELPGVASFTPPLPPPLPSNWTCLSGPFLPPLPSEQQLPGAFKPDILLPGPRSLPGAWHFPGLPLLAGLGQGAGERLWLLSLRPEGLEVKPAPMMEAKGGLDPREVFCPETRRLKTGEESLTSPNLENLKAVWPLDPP
Summed up: as §1

Assay [13] addresses T9, ETS2 (Homo sapiens, UniProt P15036 1-469).
T9 sequence: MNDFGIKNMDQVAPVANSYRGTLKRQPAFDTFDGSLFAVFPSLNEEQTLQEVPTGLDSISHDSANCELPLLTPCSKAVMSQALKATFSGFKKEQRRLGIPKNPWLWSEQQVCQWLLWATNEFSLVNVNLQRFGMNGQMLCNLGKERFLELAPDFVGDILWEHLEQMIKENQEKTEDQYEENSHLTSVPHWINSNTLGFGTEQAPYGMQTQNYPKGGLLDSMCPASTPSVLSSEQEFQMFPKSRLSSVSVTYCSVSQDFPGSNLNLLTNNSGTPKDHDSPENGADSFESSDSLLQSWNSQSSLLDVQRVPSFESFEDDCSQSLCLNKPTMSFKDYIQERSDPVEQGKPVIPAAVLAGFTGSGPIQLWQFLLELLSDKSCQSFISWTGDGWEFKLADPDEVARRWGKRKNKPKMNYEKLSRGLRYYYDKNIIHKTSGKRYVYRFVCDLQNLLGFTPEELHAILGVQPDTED
Summed up:
as §1

The target in assay [14] is T10, ETV7 (Homo sapiens, UniProt Q9Y603 1-341).
T10 sequence: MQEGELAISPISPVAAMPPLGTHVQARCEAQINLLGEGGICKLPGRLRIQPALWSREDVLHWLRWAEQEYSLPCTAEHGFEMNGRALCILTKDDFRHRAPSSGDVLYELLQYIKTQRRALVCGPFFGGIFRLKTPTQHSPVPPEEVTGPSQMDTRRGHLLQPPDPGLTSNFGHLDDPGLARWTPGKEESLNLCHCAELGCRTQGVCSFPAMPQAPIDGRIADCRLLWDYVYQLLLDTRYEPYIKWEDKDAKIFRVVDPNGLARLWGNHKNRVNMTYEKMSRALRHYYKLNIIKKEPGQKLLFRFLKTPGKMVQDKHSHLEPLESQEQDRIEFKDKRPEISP
An outline of the steps: as §1

Assay [15] concerns the target T11, ETV3 (Homo sapiens, UniProt P41162-2 1-143).
T11 sequence: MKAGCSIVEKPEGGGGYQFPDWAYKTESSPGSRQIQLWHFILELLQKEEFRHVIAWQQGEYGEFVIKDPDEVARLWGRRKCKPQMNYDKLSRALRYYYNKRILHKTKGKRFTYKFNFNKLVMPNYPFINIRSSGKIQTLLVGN
Summed up:
as §1

For assay [16], the target named is ETV6 (Homo sapiens, UniProt P41212 1-452). An outline of the steps: as §1
Chain of ETV6 (P41212 whole entry): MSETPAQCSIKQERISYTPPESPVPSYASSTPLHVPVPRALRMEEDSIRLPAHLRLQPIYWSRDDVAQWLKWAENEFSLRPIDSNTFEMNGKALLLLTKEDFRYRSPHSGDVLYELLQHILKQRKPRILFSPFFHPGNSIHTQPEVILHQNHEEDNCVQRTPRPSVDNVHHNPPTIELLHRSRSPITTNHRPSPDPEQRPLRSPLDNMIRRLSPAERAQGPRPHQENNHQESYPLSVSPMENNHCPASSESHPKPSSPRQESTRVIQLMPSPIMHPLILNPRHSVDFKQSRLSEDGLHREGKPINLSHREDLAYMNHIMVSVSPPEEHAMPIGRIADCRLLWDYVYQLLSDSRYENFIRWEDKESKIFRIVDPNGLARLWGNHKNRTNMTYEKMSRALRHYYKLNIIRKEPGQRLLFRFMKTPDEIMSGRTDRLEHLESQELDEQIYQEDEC

Chain of ELF1 (P32519 whole entry): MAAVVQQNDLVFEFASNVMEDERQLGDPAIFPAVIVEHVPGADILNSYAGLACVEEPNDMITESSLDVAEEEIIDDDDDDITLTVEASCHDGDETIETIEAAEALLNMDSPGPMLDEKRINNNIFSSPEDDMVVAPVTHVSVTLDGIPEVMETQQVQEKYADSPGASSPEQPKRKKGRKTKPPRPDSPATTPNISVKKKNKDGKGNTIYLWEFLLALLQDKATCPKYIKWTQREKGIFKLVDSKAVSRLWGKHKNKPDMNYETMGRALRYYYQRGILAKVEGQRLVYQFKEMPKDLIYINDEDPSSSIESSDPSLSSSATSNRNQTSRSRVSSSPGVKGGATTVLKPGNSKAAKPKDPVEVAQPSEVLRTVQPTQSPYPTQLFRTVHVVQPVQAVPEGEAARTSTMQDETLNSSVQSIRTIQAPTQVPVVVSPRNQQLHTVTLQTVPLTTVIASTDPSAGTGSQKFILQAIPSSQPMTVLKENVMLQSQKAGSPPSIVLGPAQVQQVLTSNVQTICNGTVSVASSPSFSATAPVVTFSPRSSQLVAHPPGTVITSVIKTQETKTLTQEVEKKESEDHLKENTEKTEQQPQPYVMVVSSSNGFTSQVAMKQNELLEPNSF
Chain of ETV5 (P41161 whole entry): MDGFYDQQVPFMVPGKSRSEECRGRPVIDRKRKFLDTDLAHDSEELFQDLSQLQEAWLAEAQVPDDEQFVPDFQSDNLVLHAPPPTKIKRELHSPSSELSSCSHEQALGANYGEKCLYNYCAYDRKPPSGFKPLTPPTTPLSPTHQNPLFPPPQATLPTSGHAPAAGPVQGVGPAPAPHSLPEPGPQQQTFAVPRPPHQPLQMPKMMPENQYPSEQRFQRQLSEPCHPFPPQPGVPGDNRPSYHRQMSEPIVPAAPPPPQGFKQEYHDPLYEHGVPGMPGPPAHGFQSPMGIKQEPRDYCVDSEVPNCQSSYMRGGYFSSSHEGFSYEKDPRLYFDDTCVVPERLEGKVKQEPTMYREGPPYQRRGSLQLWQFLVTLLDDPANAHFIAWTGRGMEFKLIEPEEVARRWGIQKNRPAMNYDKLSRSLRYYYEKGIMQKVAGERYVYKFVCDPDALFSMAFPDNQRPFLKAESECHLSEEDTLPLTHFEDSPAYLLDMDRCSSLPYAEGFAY

As for TGGCTG, the binding signal in [1] is 1.04 fold enrichment (6-mer frequency, TF over GST control); in assay [2], 1.06 fold enrichment (6-mer frequency, TF over GST control); in assay [3], 1.23 fold enrichment (6-mer frequency, TF over GST control); in assay [4], 1.02 fold enrichment (6-mer frequency, TF over GST control); in assay [5], 1.01 fold enrichment (6-mer frequency, TF over GST control); in [6] it was 1.04 fold enrichment (6-mer frequency, TF over GST control). For the same sequence, the binding signal was 1.08 fold enrichment (6-mer frequency, TF over GST control) in [7]; 1.24 fold enrichment (6-mer frequency, TF over GST control) in assay [8]; 1.26 fold enrichment (6-mer frequency, TF over GST control) in assay [9]; 1 fold enrichment (6-mer frequency, TF over GST control) in [10]; 1.17 fold enrichment (6-mer frequency, TF over GST control) in assay [11]; 1.09 fold enrichment (6-mer frequency, TF over GST control) in assay [12]. In addition, the binding signal in [13] was 1.05 fold enrichment (6-mer frequency, TF over GST control); in [14], 1.07 fold enrichment (6-mer frequency, TF over GST control); in assay [15], 1 fold enrichment (6-mer frequency, TF over GST control); in assay [16] it was 1.02 fold enrichment (6-mer frequency, TF over GST control).
